A number with no mark means an inactive call.
Each compound was assayed on E18 rat cortical neuron-glia co-culture (assay: myelination (MBP fiber length per Olig2+ nucleus), % of 1 µM DAPT response (DMSO = 0) (% of DAPT); higher = more myelination, active = 50 or more). Conditions: 5 µM; treatment time: 8 days (DIV5-DIV13).
Outline: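 Four 10X fields in each of duplicate wells were analysed after cultures were fixed in 4 % paraformaldehyde and immunostained for MBP and Olig2, with DAPI as the nuclear counterstain. The cultures were papain-dissociated primary E18 rat cortical co-cultures at 20,000 cells/well on poly-d-lysine/laminin 96-well plates, dosed with library compounds at 1 or 5 µM in myelination medium from DIV5 to DIV13. The myelination readout was continuous straight MBP fiber length per Olig2+ nucleus, with 0.1 % DMSO set to 0 and a 1 µM positive control set to 100.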

In order of rising myelination:
1. O=C1NC(C(=O)O)CS1 (stereo not given) [2-oxothiazolidine-4-carboxylic acid]  -59.9
2. Nc1nc2ccc(OC(F)(F)F)cc2s1 [Riluzole]  -52.5
3. NS(=O)(=O)Cc1noc2ccccc12 [Zonisamide]  -30.8
4. c1ccc(-c2ccc(C(c3ccccc3)n3ccnc3)cc2)cc1 (stereo not given) [Bifonazole]  -26.8
5. Cn1c(=O)c2nc[nH]c2n(C)c1=O [Theophylline]  -20.2
6. OC(Cn1cncn1)(Cn1cncn1)c1ccc(F)cc1F [Fluconazole]  -19.9
7. Cc1ncc([N+](=O)[O-])n1CC(C)O (stereo not given) [Secnidazole]  -18.7
8. CC[C@H](C)C(=O)O[C@H]1C[C@H](O)C=C2C=C[C@H](C)[C@H](CC[C@@H](O)C[C@@H](O)CC(=O)O)[C@H]21 [Pravastatin]  -17.4
9. OC(CCN1CCCCC1)(c1ccccc1)C1CCCCC1 (stereo not given) [Trihexyphenidyl]  -15.2
10. CCCCCCNC(=O)n1cc(F)c(=O)[nH]c1=O [Carmofur]  -14.4
11. C[C@]12CCC(=O)C=C1CC[C@@H]1[C@@H]2CC[C@@]2(C)[C@H]1CC[C@]2(O)C(=O)CO [Cortodoxone]  -9
12. C[C@]12C[C@H](O)[C@H]3[C@@H](CCC4=CC(=O)CC[C@@]43C)[C@@H]1CC[C@@H]2C(=O)CO [Corticosterone]  -4.49
13. Oc1ncnc2[nH]ncc12 [Allopurinol]  -0.27
14. N#Cc1ccc(C(c2ccc(C#N)cc2)n2cncn2)cc1 [letrozole]  2.49

`O=c1[nH]c(=O)n([C@H]2C[C@H](O)[C@@H](CO)O2)cc1F` [Floxuridine] was tested, and the myelination was 367 (active).
